# Test results as given in PubChem BioAssay (Tox21).
# Unmarked numbers belong to inactive results. Results filed as inconclusive are left out. A call without a number means that no potency is given here. Active and inactive are the calls of the source. Unless noted, the call rests on the fitted dose curve; in most records, active means well fitted curve in the direction sought with a large enough effect in the repeat runs; inconclusive means weak or mixed curves; inactive means no such curve, though single readings can be large; an effect the other way counts as inactive or inconclusive.
# How the values were obtained:
# [1] = qHTS assay to identify small molecule agonists of the hypoxia (HIF-1) signaling pathway - cell viability counter screen (AID 1224844; calls by dose curve; further: nearly all actives have a fitted effect of over 50% in size; further: potency means the concentration at half of the fitted maximal effect); conditions: HRE-bla ME-180 viability, CellTiter-Glo luminescence, 17 h; series mostly up to 76.8 µM
# Procedure, shortened: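 Viability counter screen: HRE-bla ME-180 cells plated 5 hrs before compound addition, treated 17 hrs at 37C and 5% CO2, then CellTiter-Glo added after the FRET reporter read; luminescence after 30 min.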
# [2] = A CellTox Green Cytotoxicity Assay to monitor cytotoxicity in HEK293 cells - 0 hour (AID 1224869); conditions: CellTox Green fluorescence; series mostly up to 76.8 µM; further: nearly all actives have a fitted effect of over 50% in size; further: potency means the concentration at half of the fitted maximal effect
# Procedure, shortened: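 Dead-cell fluorescence measured kinetically: asymmetric cyanine dye, HEK293, 600 cells/well, 5 h settle, 23 nL cpd/DMSO, 37 C, reads 0–40 h every 8 h.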
# [3] = qHTS RealTime-Glo MT Cell Viability Assay in HepG2 cells - 40 hour (AID 1224870); conditions: RealTime-Glo luminescence; series mostly up to 76.8 µM; further: nearly all actives have a fitted effect of over 50% in size; further: potency means the concentration at half of the fitted maximal effect
# Procedure, shortened: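 Real-time viability: cells seeded at 600 per well together with NanoLuc and cell-permeant prosubstrate, compounds added after 5 h incubation. Luminescence tracked at 0, 8, 16, 24, 32 and 40 h of exposure.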
# [4] = qHTS assay to identify small molecule antagonists of the estrogen related receptor (ERR) signaling pathway from Tox21 library (AID 1224848); conditions: ERR reporter cell line, luciferase antagonist mode, 18 h; series mostly up to 92.4 µM; further: nearly all actives have a fitted effect of over 50% in size; further: potency means the concentration at half of the fitted maximal effect
# Procedure, shortened: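 Luciferase luminescence (ONE-Glo, 30 min room temperature) was the read-out. Cells of the NTP-supplied ERR line, 2,000 per well, were given 6 h at 37 C before compound addition in DMSO and 18 h exposure at 37 C.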
# [5] = qHTS assay to identify small molecule agonists of the estrogen related receptor (ERR) signaling pathway from Tox21 library (AID 1224849; calls by dose curve; further: nearly all actives have a fitted effect of over 15% in size); conditions: ERR reporter cell line, ONE-Glo luciferase, 18 h; at 92.4 µM (top of the series) unless noted
# Procedure, shortened: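 Quantitative HTS in agonist format: NTP ERR cell line, compounds transferred in DMSO after 6 h plating, 18 h incubation at 37 C, ONE-Glo luminescence endpoint.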
# [6] = qHTS RealTime-Glo MT Cell Viability Assay in HepG2 cells - 24 hour (AID 1224867); conditions: RealTime-Glo luminescence; series mostly up to 76.8 µM; further: nearly all actives have a fitted effect of over 50% in size; further: potency means the concentration at half of the fitted maximal effect
# Procedure, shortened: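 Cells + NanoLuc/prosubstrate dispensed (600 cells/well) → 5 h at 37 C/5% CO2 → compounds in DMSO transferred → 40 h incubation at 37 C, luminescence read at 0, 8, 16, 24, 32, 40 h.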
# [7] = qHTS RealTime-Glo MT Cell Viability Assay in HEK293 cells - 32 hour (AID 1224868); conditions: RealTime-Glo luminescence; series mostly up to 76.8 µM; further: nearly all actives have a fitted effect of over 50% in size; further: potency means the concentration at half of the fitted maximal effect
# Procedure, shortened: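 Tox21 10K qHTS, HEK293, 600 cells/well, RealTime-Glo reagent co-dispensed with cells; 5 h preincubation, compound by pintool, 37 C, luminescence at 0–40 h.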
# [8] = qHTS assay to identify small molecule agonists of H2AX (AID 1224845; active means well fitted activation curve with a large enough effect in the signal ratio in the repeat runs, not every such curve was filed as active; the % refers to the signal ratio; further: potency means the concentration at half of the fitted maximal effect); conditions: CHO-K1 phospho-H2AX Ser139 HTRF, 3 h; series mostly up to 154 µM
# Procedure, shortened: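 Phospho-H2AX Ser139 measured by HTRF (ex 320 nm; em 665 and 620 nm) after 24 hr antibody incubation. Compounds, 15 concentrations, 0.76% DMSO, were applied to CHO-K1 cells for 3hr at 37C before lysis.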
# [9] = qHTS assay to identify small molecule agonists of H2AX - cell viability counter screen (AID 1224847; calls by dose curve; further: nearly all actives have a fitted effect of over 30% in size; further: potency means the concentration at half of the fitted maximal effect); conditions: CHO-K1 viability, CellTiter-Glo luminescence, 3 h; series mostly up to 70.9 µM
# Procedure, shortened: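 Quantitative HTS viability measurement: CHO-K1 wild-type cells in serum (10% FBS) medium, short 3 hr drug exposure at 37C with 0.76% DMSO, CellTiter-Glo luminescent detection.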
# [10] = qHTS assay to identify small molecule agonists of the hypoxia (HIF-1) signaling pathway (AID 1224846; active means well fitted activation curve with a large enough effect in the signal ratio in the repeat runs, not every such curve was filed as active; the % refers to the signal ratio; further: potency means the concentration at half of the fitted maximal effect); conditions: HRE-bla ME-180 cells, beta-lactamase ratio, 17 h; series mostly up to 76.8 µM
# Procedure, shortened: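 Agonist mode reporter screen. ME-180 cells stably expressing bla under HRE control received test compounds in DMSO for 17 hrs (37C, 5% CO2), and beta-lactamase activity was then detected with the CCF4-AM FRET substrate.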
smiles,measurement,setting,value
Oc1cccc(-c2c3nc(c(-c4cccc(O)c4)c4ccc([nH]4)c(-c4cccc(O)c4)c4nc(c(-c5cccc(O)c5)c5ccc2[nH]5)CC4)C=C3)c1,Potency,[1],inactive
same,Potency,[2],inactive
same,Potency,[3],inactive
COc1cccc2c1C(=O)c1c(O)c3c(c(O)c1C2=O)C[C@@](O)(C(=O)CO)C[C@@H]3O[C@H]1C[C@H](N)[C@H](O[C@@H]2CCCCO2)[C@H](C)O1,Potency,[1],12 µM (active)
same,Potency,[4],4.22 µM (active)
same,"activity change, positive = activation",[5],-55.4% [at 42.5 µM]
same,Potency,[6],2.13 µM (active)
same,Potency,[7],0.239 µM (active)
same,Potency,[2],inactive
same,Potency,[3],1.9 µM (active)
NNc1nc(-c2ccc(N)cc2)cs1,Potency,[1],inactive
same,Potency,[4],61.1 µM (active)
same,Potency,[6],inactive
same,Potency,[2],inactive
same,Potency,[3],inactive
Oc1ccc(N=Nc2ccccc2)cc1,Potency,[1],inactive
same,Potency,[6],inactive
same,Potency,[7],19.8 µM (active)
same,Potency,[3],inactive
CC[C@@]1(O)C(=O)OCc2c1cc1n(c2=O)Cc2cc3c(CN(C)C)c(O)ccc3nc2-1,Potency,[8],1.39 µM (active)
same,Potency,[9],inactive
same,Potency,[4],1.19 µM (active)
same,"activity change, positive = activation",[5],-50.2% [at 42.5 µM]
same,Potency,[7],0.0674 µM (active)
same,Potency,[2],23.9 µM (active)
same,Potency,[3],5.35 µM (active)
CNCc1cc(F)ccc1Oc1ccc(Cl)c(Cl)c1,Potency,[8],inactive
same,Potency,[9],45 µM (active)
same,Potency,[4],48.6 µM (active)
same,Potency,[6],49 µM (active)
same,Potency,[7],43.6 µM (active)
O=C(O)c1cc(O)c2c(c1)C(=O)c1cccc(O)c1C2=O,Potency,[1],inactive
same,Potency,[9],inactive
same,Potency,[7],inactive
same,Potency,[3],inactive
O=CC=C(c1ccccc1)c1ccccc1,Potency,[1],inactive
same,Potency,[6],inactive
same,Potency,[7],17.5 µM (active)
same,Potency,[2],inactive
same,Potency,[3],inactive
N=C1N=C(N)c2ccccc21,Potency,[1],21.9 µM (active)
same,Potency,[7],24.5 µM (active)
same,Potency,[2],inactive
O=c1c(-c2ccccc2)c1-c1ccccc1,Potency,[1],13.4 µM (active)
same,Potency,[4],8.41 µM (active)
same,"activity change, positive = activation",[5],-61.4% [at 42.5 µM]
same,Potency,[6],16.9 µM (active)
same,Potency,[7],13.4 µM (active)
same,Potency,[2],inactive
same,Potency,[3],15.1 µM (active)
O=C(N/N=C/c1ccccc1O)c1ccncc1,Potency,[9],inactive
same,Potency,[4],11.9 µM (active)
same,"activity change, positive = activation",[5],-42.8% [at 42.5 µM]
same,Potency,[6],inactive
same,Potency,[2],inactive
same,Potency,[3],inactive
Cc1cc2c(cc1C(F)(F)F)N(C(=O)Nc1ccc(Oc3cccnc3C)nc1)CC2,Potency,[10],inactive
same,Potency,[9],45.7 µM (active)
same,Potency,[4],4.93 µM (active)
same,Potency,[7],4.97 µM (active)
same,Potency,[2],inactive
same,Potency,[3],inactive
CCCCCCCCCCn1cc[n+](CCCCCCCCCC)c1C,Potency,[9],10.1 µM (active)
same,Potency,[4],2.17 µM (active)
same,"activity change, positive = activation",[5],-74.4%
same,Potency,[7],1.38 µM (active)
same,Potency,[2],inactive
same,Potency,[3],19.5 µM (active)
O=Cc1cc(O)ccc1Br,Potency,[8],inactive
same,Potency,[6],inactive
same,Potency,[2],inactive
same,Potency,[3],inactive
Oc1cccc2cc3cccc(O)c3c(O)c12,Potency,[8],inactive
same,Potency,[9],inactive
same,Potency,[7],inactive
same,Potency,[2],inactive
same,Potency,[3],inactive
CSc1ccc2c(c1)C(N1CCN(C)CC1)Cc1ccccc1S2 (configuration not stated),Potency,[6],23.9 µM (active)
same,Potency,[2],inactive
Cc1cccc(CN2CCN(C(c3ccccc3)c3ccc(Cl)cc3)CC2)c1 (configuration not stated),Potency,[8],inactive
same,Potency,[4],26.6 µM (active)
same,Potency,[6],inactive
same,Potency,[7],inactive
same,Potency,[2],inactive
same,Potency,[3],inactive
Nc1ccccc1O,Potency,[9],inactive
same,"activity change, positive = activation",[5],-27.3%
same,Potency,[2],inactive
same,Potency,[3],inactive
CC(=O)S[C@@H]1CC2=CC(=O)CC[C@]2(C)[C@H]2CC[C@@]3(C)[C@@H](CC[C@@]34CCC(=O)O4)[C@H]12,Potency,[10],inactive
same,Potency,[9],inactive
same,Potency,[3],inactive
Fc1ccc(C(c2ccc(F)cc2)N2CCN(C/C=C/c3ccccc3)CC2)cc1,Potency,[4],23.7 µM (active)
same,"activity change, positive = activation",[5],-51.3% [at 42.5 µM]
same,Potency,[7],21.3 µM (active)
same,Potency,[2],inactive
same,Potency,[3],inactive
C/C(=C(/OCCOc1ccc(Cl)cc1)c1ccc(Cl)cc1Cl)n1ccnc1,Potency,[8],inactive
same,Potency,[9],inactive
same,Potency,[6],inactive
same,Potency,[2],inactive
same,Potency,[3],inactive
S=c1[nH]c2ccccc2s1,Potency,[10],inactive
same,Potency,[9],inactive
same,Potency,[4],54.5 µM (active)
same,"activity change, positive = activation",[5],-59.1%
same,Potency,[6],inactive
same,Potency,[7],inactive
same,Potency,[2],inactive
same,Potency,[3],inactive
NNc1nc(-c2ccccc2)cs1,Potency,[6],inactive
same,Potency,[2],inactive
same,Potency,[3],inactive
CC[C@@]1(O)C(=O)OCc2c1cc1n(c2=O)Cc2c-1nc1ccccc1c2/C=N/OC(C)(C)C,Potency,[4],0.0596 µM (active)
same,"activity change, positive = activation",[5],-54.3% [at 42.5 µM]
same,Potency,[7],0.0239 µM (active)
same,Potency,[3],1.07 µM (active)
NC(=O)N1C(=O)C(C(=O)c2cc(Cl)cs2)c2cc(F)c(Cl)cc21 (configuration not stated),Potency,[8],inactive
same,Potency,[4],inactive
same,Potency,[7],inactive
CN1CCC(Nc2ncc3ncnc(Nc4ccc(F)c(Cl)c4)c3n2)CC1,Potency,[10],8.49 µM (active)
same,"activity change, positive = activation",[5],-30.3% [at 42.5 µM]
same,Potency,[7],10.7 µM (active)
same,Potency,[2],inactive
O=c1cccccc1O,Potency,[8],40.9 µM (active)
same,Potency,[9],inactive
same,Potency,[2],inactive
same,Potency,[3],inactive
Nc1nc2ccccc2n1Cc1ccc(F)cc1,Potency,[8],inactive
same,Potency,[9],inactive
same,"activity change, positive = activation",[5],-28.8% [at 42.5 µM]
same,Potency,[6],inactive
same,Potency,[2],inactive
same,Potency,[3],inactive
CCN(Cc1cccnc1)C(=O)c1cccc(Cl)c1[C@]1(C)C(=O)N(Cc2ccc(OC)cc2OC)c2ccc(Cl)cc21,Potency,[8],inactive
same,Potency,[9],inactive
same,Potency,[7],20.4 µM (active)
same,Potency,[2],inactive
CCC(Cl)C(Cl)C(Cl)CC(Cl)C(Cl)C(C)Cl (configuration not stated),Potency,[10],inactive
same,Potency,[6],inactive
same,Potency,[7],inactive
same,Potency,[2],inactive
same,Potency,[3],inactive
O=C(NOCC1CC1)c1ccc(F)c(F)c1Nc1ccc(I)cc1Cl,Potency,[8],inactive
same,Potency,[4],11.9 µM (active)
same,"activity change, positive = activation",[5],-59% [at 42.5 µM]
same,Potency,[2],inactive
same,Potency,[3],0.535 µM (active)
CCCCN(CCCC)c1ccc(C(=O)c2ccccc2C(=O)O)c(O)c1,Potency,[4],55 µM (active)
same,"activity change, positive = activation",[5],-39.4%
same,Potency,[6],inactive
same,Potency,[7],inactive
same,Potency,[2],inactive
same,Potency,[3],inactive
Cc1[nH]nc2c1N=C(c1ccccc1Cl)c1cc([N+](=O)[O-])ccc1N2,Potency,[9],80 µM (active)
same,Potency,[6],inactive
same,Potency,[3],inactive
